High-throughput results: PubChem BioAssay, National Center for Advancing Translational Sciences (NCATS)
PNC assembly inh – blocks assembly of the perinucleolar compartment; PC3M PTB-GFP, PNC prevalence imaging, 16 h; hits give low values; activity change (PNC), negative = inhibition, % at 10 µM; 3.1% of 140,000 active; AID 2417;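 active = readout at or below -70, meaning at least 70% loss of cells showing the perinucleolar compartment, a nuclear body marking cancer cells; inconclusive = readout between -30 and a set limit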
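PC3M cells stably expressing PTB-GFP, 750–1000 cells/well, treated 16 h at 37 °C with compound (23 nl of library stock), in duplicate. After paraformaldehyde fixation and Hoechst stain, imaged at 20x; PNC prevalence scored by image analysis.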
HttQ103 aggreg – mutant huntingtin aggregation inhibition; PC12 HttQ103-GFP aggregates, Acumen cytometry, 40 h; Potency, µM (highest dose often 46.1 µM), hits mostly inhibitors; 1.1% of 220,000 active; note: nearly all actives have a fitted effect of over 60% in size
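Multiplexed with ATP-based cell death, this channel scores GFP aggregates in PC12 cells expressing inducible HTTex1-Q103-GFP. Induction used 100 nM tebufenozide; compounds were tested in concentration series.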
HTT cytoprotect – Huntington cell model cytoprotection by ATP luminescence | PC12 HTT-Q103 induced, cytoprotection, ATP luminescence, 40 h | Potency, µM (highest dose often 56.4 µM), usual class: activators | 0.14% of 230,000 active | AID 1471; note: nearly all actives have a fitted effect of over 45% in size
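Compounds were screened for protection of PC12 cells against cell death after tebufenozide induction (100 nM final) of mutant Huntingtin exon 1 (Q103) fused to GFP.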
Hits are given with their value; – = inactive; ? = inconclusive; · = not tested or not shown; [ ] = remark or other dose. Shown is part of a subset that was picked to be rich in hits. Unless noted, calls come from the whole dose curve; as a rule, active = well fitted curve in the direction sought with a large enough effect; inconclusive = small, poorly fitted or top-dose-only effect, or another doubt; inactive = no such curve, though single readings can be large; an effect the other way counts as inactive or inconclusive.

SMILES	PNC assembly inh	HttQ103 aggreg	HTT cytoprotect
O=C(Nc1ccccc1C(=O)NCC1CCCO1)c1ccco1 (configuration not stated)	–	–	–[0.074 µM]
CCCCNC(=O)CN1C(=O)c2cccc(N)c2C1=O	·	–	–[10 µM]
CN(C)C(=O)c1ccc(-c2nc(Nc3ccc(F)cc3)c3ccccc3n2)cc1	·	·	–
Cc1ccc(C(=O)N/N=C/c2ccc(S(=O)(=O)O)o2)c(Cl)c1	–	–	–
CC(C)n1c(SCC(=O)Nc2nc3c(s2)CCCC3)nc2c1c(=O)n(C)c(=O)n2C	-100	13µM	–[10 µM]
CC(=O)/C(=N/Nc1ccccc1[N+](=O)[O-])N1CCCc2ccccc21	·	11µM	·
Cc1ccc(F)cc1S(=O)(=O)NCc1ccc(N2CCN(C)CC2)cc1	·	–[9.22 µM]	–[10 µM]
COc1ccc(CCN(C)C(=O)CN2C(=O)c3ccccc3S2(=O)=O)cc1OC	?	–	–
C/C(Cn1cnc([N+](=O)[O-])n1)=N\NC(=O)c1cccc(F)c1	-88	–	–[10 µM]
Cc1ccc(C(=O)N2CCN(c3ccc(NC(=O)CSc4ccc(Cl)cc4)cc3)CC2)cc1	-113.4	–	·
O=C1c2ccccc2C(=O)N1CCc1nc(-c2ccccn2)no1	–	–	–
c1ccc(-c2cccc(N3CCCC4(CCNCC4)C3)c2)cc1	·	·	–
O=C(CCc1ccc(S(=O)(=O)NCCc2ccccc2)cc1)N1CCN(Cc2ccc3c(c2)OCO3)CC1	–	–[9.22 µM]	–
COCCOC(=O)c1[nH]c2c(c1C)C(=O)CC(c1ccc(N(C)C)cc1)C2 (configuration not stated)	?	–	–[10 µM]
Cc1ccc(NC(=O)c2nc[nH]c2C(=O)N[C@@H](C)C(=O)OC(C)(C)C)cc1	·	–[9.22 µM]	–[10 µM]
CCOc1ccc(-n2c(-c3ccc(OC)cc3)c[n+]3c2CCCCC3)cc1	–	7.9µM	–[1.9 µM]
COC(=O)c1c(SCC(=O)Nc2ccc(C)c(C)c2)nc(=O)[nH]c1C	·	–[9.22 µM]	–[10 µM]
FC(F)(F)c1cccc(N2CCN(C(=S)NC3CCCC3)CC2)c1	?	?	–[10 µM]
CCCOc1ccc(C(=O)NNC(=S)NC(C)=O)cc1	–	?	–
NC(=O)C1CCN(C(=O)c2ccco2)CC1	-81	–	–[1.9 µM]
Cc1ccc(CCNC(=O)C2CCCN(S(=O)(=O)c3cccc4nsnc34)C2)cc1 (configuration not stated)	?	–	–
CSc1nc(Oc2ccc3ccccc3c2)c2ccccc2n1	?	10µM	–[10 µM]
CCOC(=O)c1cc(NC(=O)Nc2ccccc2OC)c(C)nc1C	-81	–	–
CCc1nnc(NC(=O)C2CCCCC2)s1	–	–	–
COc1ccccc1C(=O)Nc1cccc(N(C)S(C)(=O)=O)c1	-100	–	–[10 µM]
SMILES	PNC assembly inh	HttQ103 aggreg	HTT cytoprotect
CCOc1ccc(C(=O)Nc2ccc3c(c2)OCO3)cc1OCC	?	–	–
CCOc1ccc(C(C)(C)C)cc1S(=O)(=O)N1CCOCC1	-97	?	–[0.074 µM]
CCNc1cccc2c1C(=O)N(C)C2=O	–	–	–[10 µM]
COCCn1c(SCC(=O)Nc2sc(C)c(C)c2C#N)nnc1-c1ccc(OC)cc1	–	–	–
O=C(NCC1CCCO1)C1CCN(S(=O)(=O)c2ccccc2)CC1 (configuration not stated)	·	–[9.22 µM]	–[10 µM]
O=c1c2c(nc3nc(Cc4ccccc4)[nH]n13)CCC2	-90	–	–[0.074 µM]
CCOP(=O)(OCC)C(NC(=O)Nc1cccc(Cl)c1)c1ccccc1 (configuration not stated)	-113	–	·
O=C(NCc1ccccc1)c1ccccc1Br	·	–	–
CN(C)NC1CCS(=O)(=O)C1 (configuration not stated)	–	–	–[10 µM]
c1ccc(Nc2nc(NCC3CCCO3)c3ccccc3n2)cc1 (configuration not stated)	·	?	–
Cc1nn(-c2ccccc2)c(C)c1/C=N/NC(=O)c1cc(-c2cccs2)[nH]n1	-115.1	–	–[10 µM]
Cc1ccc(C(=O)Nc2ccc3c4c(cccc24)CC3)cc1[N+](=O)[O-]	-81.3	–	–[10 µM]
CC(=O)c1c(C(C)=O)c(C)n(-c2ccc(O)cc2)c1C	–	–	–
O=C1C2CC=C(Cl)CC2C(=O)N1CN(Cc1ccco1)CN1C(=O)C2CC=C(Cl)CC2C1=O (configuration not stated)	-96	–	–
Cc1ccccc1SCCNC(=O)c1ccccc1Br	·	–	–
CCN(CC)S(=O)(=O)c1ccc(N)cc1	·	–[9.22 µM]	–[10 µM]
Cc1cc(C(F)(F)F)nn1Cc1n[nH]c(=S)n1Cc1ccccc1	-100	–	–[10 µM]
CC(C)(C)OC(=O)N1CCC[C@H]1c1nnc(SCc2ccccc2Cl)o1	-114	–	–
O=c1[nH]c2cc(Cl)c([N+](=O)[O-])nc2[nH]1	–	–	–[10 µM]
COCC(C)NC(=O)c1cc(-c2ccc(OC)c(OC)c2)on1 (configuration not stated)	-83	–	–[10 µM]
O=C1c2ccccc2C(=O)N1CCCc1nc(-c2ccccn2)no1	-107	–	–
C/C(CC1CC(COCC(C)C)OC1=O)=N\Nc1nc(-c2ccccc2)cs1 (configuration not stated)	?	–	–[10 µM]
CCN(CC)C(=O)CSc1nnc(CCN)o1	-82	–	–
O=C1NC(c2ccccc2)=NC1(NS(=O)(=O)c1ccccc1)C(F)(F)F (configuration not stated)	–	–	–
CCOc1ccc(C2CC(c3ccccc3C)n3nc(N)nc3N2)cc1 (configuration not stated)	–	–	–
SMILES	PNC assembly inh	HttQ103 aggreg	HTT cytoprotect
O=C(NC1CCCC1)C1CCN(S(=O)(=O)N2CCCCC2)CC1	?	–	–[0.074 µM]
C=CCNc1ncnc2ccccc12	–	–	–
COc1ccc(N2CC(C(=O)N/N=C/c3cccs3)CC2=O)cc1 (configuration not stated)	·	–	–
Cc1cccc2sc(NC(=O)C3CCCN(S(=O)(=O)c4cccc5nonc45)C3)nc12 (configuration not stated)	-100	–	–[10 µM]
Cc1nc2ccc(NC(=O)Cc3ccsc3)cc2s1	–	–[9.22 µM]	–
CCOC(=O)c1c(C)nc2ccccn12	–	–	–
CSc1nc2sc(-c3ccccc3)cc2c(=O)n1N	–	–	–
Cc1cc(C)c(C)c(S(=O)(=O)Nc2ccccc2C(=O)O)c1C	·	–	·
COc1ccccc1NC(=O)C(=O)NNS(=O)(=O)c1ccc2ccccc2c1	·	–[9.22 µM]	–[10 µM]
CCOc1ccc(CNC(=S)N/N=C/c2cccnc2)cc1	?	–	–[10 µM]
O=C(O)c1ccc2nc3c(nc2c1)-c1ccccc1C3=O	·	?	–[10 µM]
CCCn1c(SCC(=O)Nc2nc3ccccc3s2)nc2c1c(=O)n(C)c(=O)n2C	-111	–	–
CCSc1nnc(NC(=O)C(CC)Oc2ccccc2)s1 (configuration not stated)	–	–	–
Cc1ccccc1-n1c(SCc2c(C)noc2C)nnc1-c1cccnc1	?	–	–
COc1ccc2cc3c(N)nn(C(=O)c4ccc(Cl)c([N+](=O)[O-])c4)c3nc2c1	?	2.8µM	–[10 µM]
NC[C@@H]1O[C@H](O[C@H]2[C@H](O)[C@H](O[C@@H]3O[C@H](CO)[C@@H](O)[C@H](N)[C@@H]3O)[C@@H](N)C[C@H]2N)[C@@H](O)[C@H](O)[C@@H]1O	·	–	–
O=C(NCCCc1ccccc1)c1ccccc1O	–	10µM	–[10 µM]
Nc1ccccc1-c1nc2ccccc2s1	·	–[9.22 µM]	–[10 µM]
O=C(CCC1COc2ccccc2O1)NCC1COc2ccccc2O1 (configuration not stated)	-100.0	–	–[0.074 µM]
O=C(Nc1n[nH]c(C2CCCCC2)n1)C1CCCCC1	–	4.5µM	–
